Compound activity from PubChem.
IDE exosite FP – insulin-degrading enzyme (human) exo-site inhibition. P14735. purified IDE, FL-6b probe fluorescence polarization; stronger effect = lower value. z-score at 20 µM. 17,000 compounds, 6.3% hits;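 active means z-score of -3 or lower, meaning strong loss of probe binding signal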;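 further: His-tagged human IDE residues 42-1019 made in E. coli with 30 nM FL-6b probe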
Numbers stand for hits; 0 = inactive; ! = not active in a repeat. This is one part of a sample in which hits are shown more often than they occur.

SMILES	IDE exosite FP
CC(C)NC(=O)N[C@@H]1CC[C@@H](CC(=O)NCCCN(C)C)O[C@H]1CO	0
N#Cc1cccc(-c2ccc([C@@H]3[C@H](CO)N4CCCCN(C(=O)Nc5cccc(F)c5)C[C@@H]34)cc2)c1	0
O=S(=O)(c1ccccc1)N1CCCCN2[C@H](CO)[C@H](c3ccc(-c4cncnc4)cc3)[C@H]2C1	0
CN1C(=O)c2cc(NC(=O)c3ccc(C#N)cc3)ccc2OC[C@H]2O[C@@H](CC(=O)NC3Cc4ccccc4C3)CC[C@@H]21	0
O=C(Nc1cccc(F)c1)N1CCCCN2[C@H](CO)[C@H](c3ccc(C#Cc4ccccc4)cc3)[C@H]2C1	0
COc1ccccc1-c1ccc([C@@H]2[C@@H](C#N)N(C(=O)C3CCC3)[C@@H]2CO)cc1	-12
Cc1cccc(-c2ccc([C@@H]3[C@@H](CO)N4CCCCN(S(=O)(=O)c5ccccc5C)C[C@@H]34)cc2)c1	-20.3
O=C(NC1CCCCC1)N1CC(=O)N2[C@H](CO)[C@H](c3ccc(/C=C/c4ccccc4)cc3)[C@@H]2C1	-10
O=C1CN(S(=O)(=O)Cc2ccccc2)C[C@@H]2[C@@H](c3ccc(C#Cc4cccnc4)cc3)[C@H](CO)N12	0
O=C([C@@H]1[C@@H](CO)[C@@H]2Cn3c(cccc3=O)[C@H]1N2Cc1cocn1)N1CCCCC1	0
COc1cccc(C(=O)Nc2ccc3c(c2)C(=O)N(C)[C@@H]2CC[C@@H](CC(=O)N[C@H](C)c4ccccc4)O[C@H]2CO3)c1	0
OC[C@H]1[C@H](c2ccc(-c3ccccc3F)cc2)[C@H]2CN(Cc3ccncc3)CCCCN21	-3.27
CS(=O)(=O)N1[C@H](C#N)[C@H](c2ccc(-c3ccccc3F)cc2)[C@@H]1CO	0
COc1ccc(C#Cc2ccc([C@@H]3[C@@H](CO)N4C(=O)CN(C(C)=O)C[C@@H]34)cc2)cc1	0
CS(=O)(=O)N1[C@@H](C#N)[C@H](c2ccc(C#Cc3cccc(F)c3)cc2)[C@@H]1CO	0
Cc1ccc(-c2ccc([C@H]3[C@H](CO)N4C(=O)CN(C(=O)c5cccnc5)C[C@@H]34)cc2)cc1	-3.16
COc1ccccc1S(=O)(=O)N1C[C@@H]2N[C@H](C1)C2c1ccc(-c2cccnc2)cc1 (stereo partly specified)	0
O=C(C[C@@H]1CC[C@H]2NC[C@@H](O)COC[C@@H]2O1)NCc1ccc2c(c1)OCO2	0
C/C=C/c1ccc([C@H]2[C@H](CO)N3C(=O)CN(Cc4ccc(C(=O)OC)cc4)C[C@@H]23)cc1	0
N#C[C@H]1[C@H](c2ccc(-c3ccccc3)cc2)[C@H](CO)N1C(=O)Cc1ccccc1	0
COc1cccc(-c2ccc([C@H]3[C@H](CO)N4CCCCN(C(=O)NC(C)C)C[C@@H]34)cc2)c1	-12
COc1cccc(-c2ccc([C@H]3[C@@H](CO)N4CCCCN(C(=O)c5ccc(F)cc5)C[C@H]34)cc2)c1	-3.3
O=C(C[C@H]1CC[C@H]2[C@@H](COC[C@@H](O)CN2S(=O)(=O)c2ccccc2F)O1)N1CCC(Cc2ccccc2)CC1	0
O=C(Cc1cccnc1)N1CC(=O)N2[C@H](C1)[C@H](c1ccc(C3=CCCC3)cc1)[C@@H]2CO	0
CN(C)CC#Cc1ccc([C@@H]2[C@@H](CO)N3CCCCN(C(=O)c4ccc5c(c4)OCO5)C[C@@H]23)cc1	0
SMILES	IDE exosite FP
C/C=C/c1ccc([C@H]2[C@@H](CNC(C)C)N(Cc3cccnc3)[C@H]2CO)cc1	0
Cc1ccc(-c2ccc([C@H]3[C@H](CO)N4C(=O)CN(C(=O)Cc5ccccn5)C[C@@H]34)cc2)cc1	0
CCS(=O)(=O)NC[C@@H]1[C@@H](c2ccccc2)[C@@H](CO)N1CC1CCCCC1	0
O=S(=O)(c1ccccc1)N1CCCCN2[C@H](CO)[C@H](c3ccc(-c4cncnc4)cc3)[C@@H]2C1	0
COc1ccccc1-c1ccc([C@@H]2[C@@H](C#N)N(C(=O)NC(C)C)[C@@H]2CO)cc1	-12.9
CCCNC(=O)N1CC(=O)N2[C@H](C1)[C@H](c1ccc(-c3ccncc3)cc1)[C@@H]2CO	0
O=C(Nc1cccc(F)c1)N1CC(=O)N2[C@@H](CO)[C@@H](c3ccc(-c4ccc(F)cc4)cc3)[C@@H]2C1	0
COc1cccc(-c2ccc([C@H]3[C@H](CO)N4CCCCN(C(=O)c5ccc(F)cc5)C[C@@H]34)cc2)c1	0
O=C(Nc1ccccc1F)N1CCCCN2[C@H](CO)[C@H](c3ccc(-c4cccnc4)cc3)[C@H]2C1	0
COc1cccc(-c2ccc([C@@H]3[C@H](CO)N4CCCCN(C(=O)c5ccc6c(c5)OCO6)C[C@@H]34)cc2)c1	0
C[C@@H]1CCCCO[C@@H](CN(C)C(=O)Cc2ccccc2)[C@@H](C)CN([C@@H](C)CO)C(=O)c2cc(NS(C)(=O)=O)ccc2O1	0
CN(C)CC#Cc1ccc([C@@H]2[C@H](CO)N3CCCCN(C(=O)C4CCC4)C[C@@H]23)cc1	0
CN(C)CC(=O)N1[C@@H]2c3ccc(C4=CCCCC4)c(=O)n3C[C@@H]2[C@@H](CO)[C@@H]1C(=O)Nc1nccs1	0
C/C=C/c1ccccc1[C@H]1[C@@H](C#N)N(c2nc(CC)cs2)[C@H]1CO	0
CC1C=NC(S(=O)(=O)N2CC[C@@H]3[C@H](CO)N(C)c4ccc(C#Cc5cccnc5)cc4[C@@H]32)=N1 (stereo partly specified)	0
N#C[C@H]1[C@@H](c2ccc(/C=C/c3ccccc3)cc2)[C@@H](CO)N1C(=O)Cc1ccccn1	-3.72
CN1CCCCN2[C@H](CO)[C@@H](c3ccc(C#Cc4ccccc4F)cc3)[C@H]2C1	-4.7
OC[C@H]1[C@H](c2ccc(-c3ccccc3F)cc2)[C@@H]2CN(Cc3ccncc3)CCCCN12	0
CCCC#Cc1ccc([C@@H]2[C@@H](CO)N3C(=O)CN(S(=O)(=O)Cc4ccccc4)C[C@@H]23)cc1	0
O=C(c1cnccn1)N1CC(=O)N2[C@@H](CO)[C@H](c3ccc(/C=C/c4ccccc4)cc3)[C@@H]2C1	-6.47
CN(C)C(=O)c1cccc(-c2ccc(C3[C@H]4CNC[C@@H]3N4Cc3nccs3)cc2)c1 (stereo partly specified)	0
O=C(C[C@@H]1CC[C@H]2[C@@H](COC[C@H](O)CN2C(=O)c2ccncc2)O1)NCc1cc(F)cc(F)c1	0
C[C@H](CO)N1C[C@H](C)[C@H](CN(C)Cc2ccc(Oc3ccccc3)cc2)Oc2ccc(N(C)C)cc2C1=O	-4.2
CN1CCCCN2[C@H](CO)[C@H](c3ccc(C#CC4(O)CCCC4)cc3)[C@H]2C1	0
O=C1CN(S(=O)(=O)Cc2ccccc2)C[C@H]2[C@@H](c3ccc(C#Cc4cccnc4)cc3)[C@H](CO)N12	0
SMILES	IDE exosite FP
C[C@H]1CN([C@@H](C)CO)C(=O)CCCn2nncc2CO[C@H]1CN(C)Cc1ccc2c(c1)OCCN2C	0
COc1cccc(S(=O)(=O)N2CCCCN3[C@H](CO)[C@@H](c4ccc(-c5cccnc5)cc4)[C@@H]3C2)c1	-3.5
Cc1ccc(-c2ccc([C@H]3[C@H]4CN(C(=O)Cc5ccccn5)CC(=O)N4[C@H]3CO)cc2)cc1	0
COc1ccccc1-c1ccc([C@H]2[C@H](C#N)N(C(=O)C3CCC3)[C@H]2CO)cc1	-8.1
CN1C(=O)c2cc(NC(=O)c3ccc4c(c3)OCO4)ccc2OC[C@@H]2O[C@H](CC(=O)O)CC[C@@H]21	0
COc1ccc([C@@H]2CC=CC[C@@H](C)Oc3ccccc3C(=O)N(C)[C@@H](C(C)C)C(=O)N2)c(OC)c1 (mixture of isomers)	0
